In the supplement of paper PMC8728848:
This is one part of a sample in which the strongest signals are shown more often than they occur.

Experiments:
Assay in all cases: glycan array binding signal (z-score within array); higher = stronger binding
Conditions in all cases: glycan notation: IUPAC condensed, linker removed
[1] = target: Fuc(a1-2)Gal(b1-3)[Fuc(a1-4)]GlcNAc(b1-2)Man(a1-3)[Fuc(a1-2)Gal(b1-3)[Fuc(a1-4)]GlcNAc(b1-2)Man(a1-6)]Man(b1-4)GlcNAc(b1-4)GlcNAc
Method in brief: (§1)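 The Consortium for Functional Glycomics database supplied 3228 glycan arrays, of which those lacking an available protein sequence were dropped. The binding signal, a within-array Z-score, was averaged across arrays of the same protein sequence and across linkers. Negative scores can be read as non-binding.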

[2] = target: Fuc(a1-2)Gal(b1-3)[Fuc(a1-4)]GlcNAc(b1-3)[Gal(b1-4)GlcNAc(b1-6)]Gal(b1-4)Glc
Method in brief: as §1

[3] = target: Fuc(a1-2)Gal(b1-4)GlcNAc(b1-3)Gal(b1-4)GlcNAc(b1-3)Gal(b1-4)GlcNAc
Method in brief: as §1

[4] = target: Fuc(a1-2)[Gal(a1-3)]Gal(b1-4)GlcNAc(b1-2)Man(a1-3)[Fuc(a1-2)[Gal(a1-3)]Gal(b1-4)GlcNAc(b1-2)Man(a1-6)]Man(b1-4)GlcNAc(b1-4)[Fuc(a1-6)]GlcNAc
Method in brief: as §1

[5] = target: Fuc(a1-2)[Gal(a1-3)]Gal(b1-4)[Fuc(a1-3)]GlcNAc
Method in brief: as §1

[6] = target: Fuc(a1-3)[Gal(b1-4)]Glc6S
Method in brief: as §1

[7] = target: Fuc(a1-3)[Gal(b1-4)]GlcNAc(b1-4)Gal(b1-4)[Fuc(a1-3)]GlcNAc(b1-4)Gal(b1-4)[Fuc(a1-3)]GlcNAc
Method in brief: as §1

Fuc(a1-4)GlcNAc = target: Fuc(a1-4)GlcNAc
Method in brief: as §1

[8] = target: Gal(a1-4)Gal(b1-3)GlcNAc(b1-2)Man(a1-3)[Gal(a1-4)Gal(b1-3)GlcNAc(b1-2)Man(a1-6)]Man(b1-4)GlcNAc(b1-4)GlcNAc
Method in brief: as §1

Gal(a1-4)Gal(b1-4)Glc = target: Gal(a1-4)Gal(b1-4)Glc
Method in brief: as §1

Gal(b1-3)Gal(b1-4)GlcNAc = target: Gal(b1-3)Gal(b1-4)GlcNAc
Method in brief: as §1

[9] = target: Gal(b1-4)GlcNAc(b1-2)[Gal(b1-4)GlcNAc(b1-6)]Man(a1-6)[Gal(b1-4)GlcNAc(b1-2)Man(a1-3)]Man(b1-4)GlcNAc(b1-4)GlcNAc
Method in brief: as §1

[10] = target: Gal(b1-4)GlcNAc(b1-3)[Gal(b1-4)GlcNAc(b1-6)]Gal(b1-4)GlcNAc
Method in brief: as §1

[11] = target: Gal(b1-4)GlcNAc(b1-3)[Gal(b1-4)GlcNAc(b1-6)]GalNAc
Method in brief: as §1

Gal6S(b1-4)Glc6S = target: Gal6S(b1-4)Glc6S
Method in brief: as §1

[12] = target: GalNAc(a1-3)Fuc(a1-2)Gal(b1-4)GlcNAc(b1-3)[GalNAc(a1-3)Fuc(a1-2)Gal(b1-4)GlcNAc(b1-6)]GalNAc
Method in brief: as §1

[13] = target: GalNAc(b1-3)Gal(a1-6)Gal(b1-4)Glc
Method in brief: as §1

GalNAc(b1-3)GalNAc = target: GalNAc(b1-3)GalNAc
Method in brief: as §1

[14] = target: Glc(a1-6)Glc(a1-6)Glc(a1-6)Glc
Method in brief: as §1

GlcA(b1-3)Gal = target: GlcA(b1-3)Gal
Method in brief: as §1

[15] = target: GlcNAc(b1-3)Gal(b1-3)GalNAc
Method in brief: as §1

GlcNAc(b1-3)GalNAc = target: GlcNAc(b1-3)GalNAc
Method in brief: as §1

[16] = target: GlcNAc(b1-3)[GlcNAc(b1-6)]GalNAc
Method in brief: as §1

GlcNAc(b1-4)GlcNAc = target: GlcNAc(b1-4)GlcNAc
Method in brief: as §1

GlcNAc3Prop(b1-4)GlcNAc = target: GlcNAc3Prop(b1-4)GlcNAc
Method in brief: as §1

[17] = target: Man(a1-2)Man(a1-3)[Man(a1-2)Man(a1-6)]Man(a1-6)[Man(a1-2)Man(a1-2)Man(a1-3)]Man(b1-4)GlcNAc(b1-4)GlcNAc
Method in brief: as §1

[18] = target: Neu5Ac(a2-3)Gal(b1-3)GalNAc(b1-4)[Neu5Ac(a2-3)]Gal(b1-4)Glc
Method in brief: as §1

[19] = target: Neu5Ac(a2-3)Gal(b1-3)GlcNAc
Method in brief: as §1

[20] = target: Neu5Ac(a2-3)Gal(b1-3)GlcNAc6S
Method in brief: as §1

[21] = target: Neu5Ac(a2-3)Gal(b1-3)[Neu5Ac(a2-6)]GalNAc
Method in brief: as §1

[22] = target: Neu5Ac(a2-3)Gal(b1-4)GlcNAc(b1-6)[Gal(b1-3)]GalNAc
Method in brief: as §1

[23] = target: Neu5Ac(a2-3)Gal(b1-4)[Fuc(a1-3)]GlcNAc(b1-3)GalNAc
Method in brief: as §1

[24] = target: Neu5Ac(a2-3)Gal(b1-4)[Fuc(a1-3)]GlcNAc(b1-6)[Gal(b1-3)]GalNAc
Method in brief: as §1

[25] = target: Neu5Ac(a2-6)Gal(b1-4)GlcNAc(b1-2)Man(a1-6)[GlcNAc(b1-2)Man(a1-3)]Man(b1-4)GlcNAc(b1-4)GlcNAc
Method in brief: as §1

[26] = target: Neu5Ac(a2-6)GlcNAc(b1-4)GlcNAc(b1-4)GlcNAc
Method in brief: as §1

[27] = target: Neu5Ac(a2-8)Neu5Ac(a2-3)Gal(b1-4)Glc
Method in brief: as §1

[28] = target: Neu5Ac(a2-8)Neu5Ac(a2-3)[Gal(b1-3)GalNAc(b1-4)]Gal(b1-4)Glc
Method in brief: as §1

B1: SefD (Salmonella enterica), Q9L6K6 (protein)
chain: GAYIIRGQNNSAHKLRIRIGGEDWQPDNSGIGMVSHSDFTNEFNIYYFGNGDIPVDTYLISIYATEIEL
glycan array binding signal (z-score) [1]: -0.362 | glycan array binding signal (z-score) [2]: 5.83 | glycan array binding signal (z-score) [3]: -0.043 | glycan array binding signal (z-score) [4]: -0.413 | glycan array binding signal (z-score) [5]: -0.401 | glycan array binding signal (z-score) [6]: -0.328 | glycan array binding signal (z-score) [7]: -0.46 | glycan array binding signal (z-score) (Fuc(a1-4)GlcNAc): 2.37 | glycan array binding signal (z-score) [8]: -0.091 | glycan array binding signal (z-score) (Gal(a1-4)Gal(b1-4)Glc): -0.442 | glycan array binding signal (z-score) (Gal(b1-3)Gal(b1-4)GlcNAc): 2.24 | glycan array binding signal (z-score) [9]: 0.127 | glycan array binding signal (z-score) [10]: -0.614 | glycan array binding signal (z-score) [11]: -0.441 | glycan array binding signal (z-score) (Gal6S(b1-4)Glc6S): -0.435 | glycan array binding signal (z-score) [12]: 5.38 | glycan array binding signal (z-score) [13]: -0.631 | glycan array binding signal (z-score) (GalNAc(b1-3)GalNAc): -0.05 | glycan array binding signal (z-score) [14]: -0.319 | glycan array binding signal (z-score) (GlcA(b1-3)Gal): -0.456 | glycan array binding signal (z-score) [15]: -0.29 | glycan array binding signal (z-score) (GlcNAc(b1-3)GalNAc): -0.427 | glycan array binding signal (z-score) [16]: -0.43 | glycan array binding signal (z-score) (GlcNAc(b1-4)GlcNAc): 0.15 | glycan array binding signal (z-score) (GlcNAc3Prop(b1-4)GlcNAc): 6.32 | glycan array binding signal (z-score) [17]: -0.324 | glycan array binding signal (z-score) [18]: -0.395 | glycan array binding signal (z-score) [19]: -0.336 | glycan array binding signal (z-score) [20]: -0.237 | glycan array binding signal (z-score) [21]: 2.7 | glycan array binding signal (z-score) [22]: 3.13 | glycan array binding signal (z-score) [23]: 11.3 | glycan array binding signal (z-score) [24]: -0.092 | glycan array binding signal (z-score) [25]: -0.228 | glycan array binding signal (z-score) [26]: -0.293 | glycan array binding signal (z-score) [27]: 0.431 | glycan array binding signal (z-score) [28]: 0.969
